Test results: PubChem BioAssay AID2546 (National Center for Advancing Translational Sciences (NCATS), 2010)
The whole screen tested about 310,000 compounds, of which about 11,000 (3.5%) were called active. Entries that show only a call come without a potency. Another 8% or so got no clear call; they are omitted. This is one part of a sample in which actives are shown more often than they occur. The call rests on the fitted dose curve; in most records, active means well fitted inhibition curve with a large enough effect; inconclusive means small, poorly fitted or top-dose-only effect, or effect the other way; inactive means flat fitted curve, though single readings scatter.
Potency means the concentration at half of the fitted maximal effect.

Test: VP16 counterscreen qHTS for inhibitors of ROR gamma transcriptional activity;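 further: Gal4-VP16 expression switched on by copper sulfate through the metallothionein promoter; nearly all actives have a fitted effect of over 50% in size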
Settings: Drosophila S2 Gal4-VP16 UAS-luciferase, luminescence, 20 h; series mostly up to 53.6 µM
With `Cc1c(C(C)(C)O)[nH]c2ccc(C#N)cc12` the Potency was “inactive”. In the case of `COc1ccc(-n2cc(-c3ccccc3)c3c(=S)nc[nH]c32)cc1`, the Potency is reported as 1.12 µM (active). For `CCN1C(=NCC(C)C)N[C@@H](CCc2ccccc2)[C@H](C(=O)NCC(C)C)[C@H]1C`, the Potency was “inactive”. In the case of `Cc1cnc(NC(=O)c2ccccn2)s1`, the Potency is reported as 4.47 µM (active). With `Cc1n[nH]c(=O)n1-c1ccc(C(C)C)cc1` the Potency was “inactive”. In the case of `Cc1ccc2oc(C(=O)N3CCN(C)C[C@@H]3C(C)C)c(C)c2c1`, the Potency is reported as “inactive”. For `CC(C)Nc1ccc(-n2nc3ccccc3[n+]2[O-])cc1`, the Potency was 10 µM (active). With `CCCN(CC1COc2ccccc2O1)C(=S)Nc1ccc(C)cc1` (centres undefined) the Potency was 12.6 µM (active). In the case of `CC1C(=O)N(Cc2ccccc2)c2ccccc2N1C(=O)c1ccccc1` (centres undefined), the Potency is reported as “inactive”. For `CC(C)c1ccc(NC(=O)[C@@H](NC(=O)N2CC(=O)Nc3ccccc32)C(C)C)cc1`, the Potency was “inactive”. For `CCOC(=O)C(C)Sc1nc2ccccc2c(=O)n1CC1CCCCC1` (centres undefined), the Potency was “inactive”. With `COc1cccc(CCNC(=O)c2cccc(NC(=O)C3=C(C)OCCS3)c2)c1` the Potency was “inactive”. With `COc1ccccc1NC(=O)CSc1nc2sc3c(c2c(=O)n1-c1ccccc1)CCN(C)C3` the Potency was “inactive”. For `Cc1ccc(C)c(N2CCN(S(=O)(=O)c3c(C)[nH]c(C)c3C(=O)N3CCCC3)CC2)c1`, the Potency was “inactive”. In the case of `Cc1ccc(OCC(=O)NC(C)c2ccccc2)cc1C` (centres undefined), the Potency is reported as “inactive”. In the case of `Cc1ccc(Oc2ccc(N)cc2)cc1`, the Potency is reported as “inactive”. With `COc1cccc(CNc2nc(C(F)(F)F)nc3ccccc23)c1` the Potency was “inactive”. With `NS(=O)(=O)c1ccc(CCNS(=O)(=O)c2cccc3cccnc23)cc1` the Potency was “inactive”. For `COc1cc(S(=O)(=O)N2CCN=C2c2ccccc2)ccc1Cl`, the Potency was “inactive”. With `O=C(Nc1ccc(Sc2ccc(Br)cc2)cc1)c1ccco1` the Potency was 2.82 µM (active). In the case of `Cc1ccc(Cn2c(C)c3cnn(CC(=O)NCc4ccccn4)c(=O)c3c2C)cc1`, the Potency is reported as “inactive”. For `O=C(COc1ccccc1Cl)N1CCCCCCC1`, the Potency was “inactive”. For `COc1ccc(CCNC(=O)CN2C(=O)CCSc3ccccc32)c(OC)c1`, the Potency was “inactive”. In the case of `CCOC(=O)C1CCCN(CCSc2ccc(C)cc2)C1` (centres undefined), the Potency is reported as “inactive”. In the case of `CCN(CC)c1ccc(/C=N/NC(=O)c2cnccn2)c(O)c1`, the Potency is reported as 5.62 µM (active). With `CNC[C@H](CC1CCCCC1)NC[C@H](NCCC1CCCC1)[C@H](C)O` the Potency was “inactive”. In the case of `CCCc1nnc(NC(=O)CCC(=O)N2CCN(S(=O)(=O)c3ccc(OC)cc3)CC2)s1`, the Potency is reported as “inactive”. For `S=c1[nH]nc(-c2ccncc2)n1/N=C/c1ccccc1Cl`, the Potency was “inactive”. For `Brc1ccc2nc(N3CCCC3)sc2c1`, the Potency was “inactive”. For `CCCCc1nc2cc(C(=O)NCCc3cnn(C)c3)ccc2o1`, the Potency was “inactive”. With `Cc1ccc(SC(CC(=O)c2ccc(C(C)(C)C)cc2)C(=O)O)cc1` (centres undefined) the Potency was 5.01 µM (active). For `CC(Cc1cccs1)N(Cc1ccc(Cl)cc1)C(=O)c1ccncc1` (centres undefined), the Potency was “inactive”. For `Cc1cc2c(c(=O)n1Cc1ccccc1)C1O[C@](CCCCN3C(=O)c4ccccc4C3=O)(Cc3ccccc31)O2`, the activity, negative = inhibition was -4.77% [at 10 µM] (inactive). In the case of `C(=N\Nc1ccc2ccccc2n1)/c1ccc2c(c1)OCO2`, the Potency is reported as 14.1 µM (active). With `O=C(CN(Cc1ccc(Br)cc1)S(=O)(=O)c1ccccc1)NCc1ccncc1` the Potency was “inactive”. For `CCn1ccnc1CNC(=O)CC1C(=O)NCCN1CCCc1ccccc1` (centres undefined), the Potency was “inactive”. For `CCc1nnc(NS(=O)(=O)c2ccc(N=Cc3c(C)[nH]n(-c4ccc(C)cc4)c3=O)cc2)s1`, the Potency was “inactive”. For `CCc1ccc(-c2cc(C)no2)cc1S(=O)(=O)NCCc1ccc(S(N)(=O)=O)cc1`, the Potency was “inactive”. For `CCn1c(/C=N/NC(=O)c2ccc(OC)cc2)nc2ccccc21`, the Potency was “inactive”. For `COc1ccc(N2C(=O)C(Cc3ccccc3)NC2=S)cc1` (centres undefined), the Potency was “inactive”. For `CCCn1c(C(C)Nc2nc(-c3ccc(C)cc3)cs2)nc2cc(Cl)c(N3CCCCC3)cc21` (centres undefined), the Potency was “inactive”. For `Cc1ccc(/C=N/NC(=O)CSc2ccccn2)o1`, the Potency was “inactive”. With `O=C(Nc1ccc(C(=O)NCc2ccccc2Cl)cc1)C1=CSCCO1` the Potency was “inactive”. In the case of `O=C(c1ccccc1)N1CCC(CC2CC(c3ccc(Cl)cc3)=NO2)(C(=O)NCC2CCCCC2)CC1` (centres undefined), the Potency is reported as “inactive”. For `Cc1ccc2nc(-c3ccc(NC(=O)c4cccnc4)cc3)oc2c1`, the Potency was 1.26 µM (active). For `CC(=O)Oc1c2c(c3c(c1CC=C(C)C)O[C@@]14C(=CC5CC1C(C)(C)OC4(C/C=C(\C)C(=O)O)C5=O)C3=O)OC(C)(CCC=C(C)C)C=C2` (some centres undefined), the Potency was 5.62 µM (active). In the case of `CC(=O)NCC(=O)N1CCCC(C(=O)c2ccc3c4c(cccc24)CC3)C1` (centres undefined), the Potency is reported as “inactive”. For `CCOC(=O)N1CCN(C(=O)C2CCN(c3ncnc4c3sc3cccc(F)c34)CC2)CC1`, the Potency was “inactive”. For `CCOc1cc(/C=N/Nc2cc(C)nc3ccc(C)cc23)ccc1O`, the Potency was “inactive”. In the case of `COc1ccc(/C=N/OCc2ccccc2C#N)c(OC)c1`, the Potency is reported as “inactive”. For `Cc1cccc(C(=O)N2CCCC(Nc3ccc(C(C)C)cc3)C2)n1` (centres undefined), the Potency was “inactive”. In the case of `CC(=O)N1c2ccc(S(=O)(=O)N3CCC(C(=O)N4CCN(c5ccccc5)CC4)CC3)cc2CC1C` (centres undefined), the Potency is reported as “inactive”. In the case of `COc1ccccc1Oc1nc(-c2cccnc2)nc2ccccc12`, the Potency is reported as “inactive”. For `CC(=O)c1ccc(N2Cc3ccccc3C2)cc1`, the Potency was “inactive”. For `O=C1C(=O)N(CCN2CCOCC2)C(c2cccc(Cl)c2)/C1=C(/O)c1ccc2c(c1)OCO2` (centres undefined), the Potency was “inactive”. In the case of `CCN1CCN(C(=O)C2CCN(S(=O)(=O)c3cc(Cl)ccc3Cl)CC2)CC1`, the Potency is reported as “inactive”. With `Cc1cc(Cl)c2oc(C(=O)NC(C)c3ccncn3)c(C)c2c1` (centres undefined) the Potency was “inactive”. With `O=C(COc1ccc(Br)cc1F)NC1CCN(Cc2ccccc2)CC1` the Potency was “inactive”. In the case of `COc1ccccc1C(=O)NC(=S)Nc1ccccc1N1CCCCC1`, the Potency is reported as 10 µM (active). With `CCOC(=O)COn1c(=O)c(-c2ccc(OCC)cc2)[n+]([O-])c2ccccc21` the Potency was “inactive”. For `CCN1CCN(CCNC(=O)c2ccc3c(c2)NC(=O)/C(=C\c2ccc(OC)c(OC)c2)S3)CC1`, the Potency was “inactive”. For `CC(=O)c1ccc(NC(=O)CCNS(=O)(=O)c2cc(Br)cnc2N)cc1`, the Potency was “inactive”. In the case of `COc1ccccc1-n1c(SCC(=O)Nc2cccc(C(=O)O)c2)nnc1-c1ccccc1O`, the Potency is reported as “inactive”. In the case of `C=CCOC(=O)C1=C(C)NC(C)=C(C(=O)OCC=C)C1c1cccs1`, the Potency is reported as “inactive”. For `NC(=O)CC(NC(=O)Cc1ccc(Br)cc1)c1ccc(NC2CC3CCC2C3)c([N+](=O)[O-])c1` (centres undefined), the Potency was “inactive”. With `CCc1cccc(NC(=S)N(CCN(C)C)C2CCN(C(C)C)CC2)c1` the Potency was “inactive”. In the case of `Cc1ccccc1NC(=O)CSc1ccc2nnc(-c3ccccn3)n2n1`, the Potency is reported as “inactive”. For `COc1cc2c(cc1OC)/C(=C/C(=O)c1ccc(NC(C)=O)cc1)NCC2`, the Potency was “inactive”. In the case of `COc1ccc(C(=O)c2c(C)c(CCC#N)n3ccccc23)c(OC)c1`, the Potency is reported as “inactive”.
